# Key:
# Experiment in all cases: DAPPL (digital affinity profiling via proximity ligation, sequencing); 10 mM Tris-HCl pH 7.5, 50 mM NaCl, 1 mM DTT, 4% glycerol, room temperature, 30 min; GST-TFs on glutathione beads, 16-mer random dsDNA library, 0.1% formaldehyde crosslink after washing; high values mean tight binding
# Conditions in all cases: protein: recombinant; tags: N-terminal GST; dsDNA, one strand shown
# ERF = biological target: T1, ERF (Homo sapiens, UniProt P50548 1-548)
# T1 sequence: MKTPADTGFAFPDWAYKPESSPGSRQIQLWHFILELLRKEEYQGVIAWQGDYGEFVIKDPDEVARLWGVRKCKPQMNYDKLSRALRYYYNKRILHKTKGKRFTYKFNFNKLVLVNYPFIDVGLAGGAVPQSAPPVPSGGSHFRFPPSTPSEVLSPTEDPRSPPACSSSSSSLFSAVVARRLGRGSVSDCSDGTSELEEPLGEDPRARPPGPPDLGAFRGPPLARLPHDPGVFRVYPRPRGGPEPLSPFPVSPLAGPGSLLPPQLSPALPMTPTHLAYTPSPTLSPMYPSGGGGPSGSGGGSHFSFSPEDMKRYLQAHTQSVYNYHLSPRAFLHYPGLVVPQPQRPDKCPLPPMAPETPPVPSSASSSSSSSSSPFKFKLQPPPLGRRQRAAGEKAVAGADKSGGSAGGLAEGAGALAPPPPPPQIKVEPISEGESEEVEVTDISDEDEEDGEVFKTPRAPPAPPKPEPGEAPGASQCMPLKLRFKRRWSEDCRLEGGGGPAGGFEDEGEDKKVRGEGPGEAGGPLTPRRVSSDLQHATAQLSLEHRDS
# In short: (§1)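 Binding signal is each hexamer's read frequency for a factor divided by its frequency in the tag-only sample. The factors were GST-fused human transcription factors from yeast, captured on glutathione beads, DNA-barcoded and pooled with that sample. Pools were incubated with 200 nmole of a random double-stranded 16-mer DNA library in Tris/NaCl/DTT/glycerol buffer at room temperature for 30 min, then washed, crosslinked with 0.1% formaldehyde, proximity-ligated with BsaI/T4 ligase (1 h, 37 °C), PCR-amplified and sequenced on an Illumina NextSeq500.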
# ETV3L = biological target: T2, ETV3L (Homo sapiens, UniProt Q6ZN32 1-361)
# T2 sequence: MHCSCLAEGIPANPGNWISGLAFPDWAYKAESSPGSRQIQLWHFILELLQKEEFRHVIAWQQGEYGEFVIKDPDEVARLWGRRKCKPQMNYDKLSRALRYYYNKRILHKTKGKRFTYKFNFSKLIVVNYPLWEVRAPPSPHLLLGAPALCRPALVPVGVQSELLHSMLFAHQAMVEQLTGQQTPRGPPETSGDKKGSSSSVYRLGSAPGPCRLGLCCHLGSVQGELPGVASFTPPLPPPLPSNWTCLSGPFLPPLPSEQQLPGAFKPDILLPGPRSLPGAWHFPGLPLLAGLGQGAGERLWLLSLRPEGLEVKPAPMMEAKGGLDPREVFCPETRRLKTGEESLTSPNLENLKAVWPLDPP
# In short: as §1
# ETS2 = biological target: T3, ETS2 (Homo sapiens, UniProt P15036 1-469)
# T3 sequence: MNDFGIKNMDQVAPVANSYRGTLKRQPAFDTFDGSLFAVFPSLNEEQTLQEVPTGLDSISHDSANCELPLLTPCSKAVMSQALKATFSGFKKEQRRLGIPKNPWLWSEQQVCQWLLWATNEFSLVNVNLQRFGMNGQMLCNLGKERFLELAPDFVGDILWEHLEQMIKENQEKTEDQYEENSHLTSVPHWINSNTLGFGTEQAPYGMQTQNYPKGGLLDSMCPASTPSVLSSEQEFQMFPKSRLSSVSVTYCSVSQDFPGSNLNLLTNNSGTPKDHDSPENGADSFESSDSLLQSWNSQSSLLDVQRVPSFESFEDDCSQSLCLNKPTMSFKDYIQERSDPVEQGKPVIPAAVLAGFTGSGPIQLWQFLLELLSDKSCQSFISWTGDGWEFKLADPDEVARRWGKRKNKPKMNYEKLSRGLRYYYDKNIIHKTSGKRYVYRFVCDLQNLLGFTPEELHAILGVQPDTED
# In short: as §1
# SPDEF = biological target: T4, SPDEF (Homo sapiens, UniProt O95238 1-335)
# T4 sequence: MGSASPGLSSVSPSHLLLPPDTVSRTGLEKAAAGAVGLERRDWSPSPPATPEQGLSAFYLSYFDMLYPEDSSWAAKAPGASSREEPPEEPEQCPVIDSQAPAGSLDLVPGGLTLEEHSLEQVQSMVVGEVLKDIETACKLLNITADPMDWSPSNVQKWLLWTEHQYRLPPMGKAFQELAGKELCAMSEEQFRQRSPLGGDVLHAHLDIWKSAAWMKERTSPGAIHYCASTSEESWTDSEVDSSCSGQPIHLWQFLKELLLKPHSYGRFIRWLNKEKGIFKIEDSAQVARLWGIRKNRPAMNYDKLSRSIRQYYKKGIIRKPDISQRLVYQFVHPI
# In short: as §1
# ETV7 = biological target: T5, ETV7 (Homo sapiens, UniProt Q9Y603 1-341)
# T5 sequence: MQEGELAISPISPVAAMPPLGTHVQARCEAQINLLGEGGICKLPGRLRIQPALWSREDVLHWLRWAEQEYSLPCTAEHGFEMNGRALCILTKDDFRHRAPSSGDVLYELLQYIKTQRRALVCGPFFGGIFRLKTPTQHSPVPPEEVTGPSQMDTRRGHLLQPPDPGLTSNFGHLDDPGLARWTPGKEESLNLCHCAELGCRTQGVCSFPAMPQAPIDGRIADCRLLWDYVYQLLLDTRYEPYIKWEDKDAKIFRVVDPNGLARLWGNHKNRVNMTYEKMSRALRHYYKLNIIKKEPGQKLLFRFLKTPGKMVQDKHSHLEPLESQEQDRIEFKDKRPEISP
# In short: as §1
# ELF5 = biological target: T6, ELF5 (Homo sapiens, UniProt Q9UKW6-2 1-255)
# T6 sequence: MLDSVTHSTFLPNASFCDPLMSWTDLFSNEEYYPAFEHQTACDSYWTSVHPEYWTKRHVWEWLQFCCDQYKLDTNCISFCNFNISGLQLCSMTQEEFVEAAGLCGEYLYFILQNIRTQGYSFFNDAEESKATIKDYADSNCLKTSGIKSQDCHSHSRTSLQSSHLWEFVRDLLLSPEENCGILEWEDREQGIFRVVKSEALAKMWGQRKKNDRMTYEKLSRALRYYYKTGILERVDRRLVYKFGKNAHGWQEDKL
# In short: as §1
# ETV3 = biological target: T7, ETV3 (Homo sapiens, UniProt P41162-2 1-143)
# T7 sequence: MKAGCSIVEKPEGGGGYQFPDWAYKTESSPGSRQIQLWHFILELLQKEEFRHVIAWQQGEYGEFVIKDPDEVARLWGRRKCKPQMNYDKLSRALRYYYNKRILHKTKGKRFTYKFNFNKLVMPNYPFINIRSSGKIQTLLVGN
# In short: as §1
# ETV6 = ETV6 (Homo sapiens, UniProt P41212 1-452)
# In short: as §1
# ETV6, sequence (P41212 whole entry): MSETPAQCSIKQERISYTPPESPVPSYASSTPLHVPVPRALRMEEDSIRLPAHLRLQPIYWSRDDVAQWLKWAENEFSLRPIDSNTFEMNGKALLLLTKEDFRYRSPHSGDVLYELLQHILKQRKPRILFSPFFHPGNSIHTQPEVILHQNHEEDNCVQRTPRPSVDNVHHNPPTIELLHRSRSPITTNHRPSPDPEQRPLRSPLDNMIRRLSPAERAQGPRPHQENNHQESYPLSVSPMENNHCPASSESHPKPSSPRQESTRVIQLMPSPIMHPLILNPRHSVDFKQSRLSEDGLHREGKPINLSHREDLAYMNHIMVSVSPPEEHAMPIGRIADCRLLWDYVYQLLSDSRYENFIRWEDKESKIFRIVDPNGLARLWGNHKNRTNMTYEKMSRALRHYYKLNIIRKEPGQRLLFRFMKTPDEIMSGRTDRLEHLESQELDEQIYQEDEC
Sequence,binding signal (ERF),binding signal (ETV3L),binding signal (ETS2),binding signal (SPDEF),binding signal (ETV7),binding signal (ELF5),binding signal (ETV3),binding signal (ETV6)
GTTGCA,"1.13 fold enrichment (6-mer frequency, TF over GST control)","1.19 fold enrichment (6-mer frequency, TF over GST control)","1.17 fold enrichment (6-mer frequency, TF over GST control)","1.17 fold enrichment (6-mer frequency, TF over GST control)","1.15 fold enrichment (6-mer frequency, TF over GST control)","1.1 fold enrichment (6-mer frequency, TF over GST control)","1.14 fold enrichment (6-mer frequency, TF over GST control)","1.11 fold enrichment (6-mer frequency, TF over GST control)"
AACGTC,"1.01 fold enrichment (6-mer frequency, TF over GST control)","1.03 fold enrichment (6-mer frequency, TF over GST control)","1.14 fold enrichment (6-mer frequency, TF over GST control)","1.11 fold enrichment (6-mer frequency, TF over GST control)","1.11 fold enrichment (6-mer frequency, TF over GST control)","1.1 fold enrichment (6-mer frequency, TF over GST control)","1.07 fold enrichment (6-mer frequency, TF over GST control)","1.05 fold enrichment (6-mer frequency, TF over GST control)"
GAAGCT,"1.59 fold enrichment (6-mer frequency, TF over GST control)","1.58 fold enrichment (6-mer frequency, TF over GST control)","1.54 fold enrichment (6-mer frequency, TF over GST control)","1.51 fold enrichment (6-mer frequency, TF over GST control)","1.54 fold enrichment (6-mer frequency, TF over GST control)","1.71 fold enrichment (6-mer frequency, TF over GST control)","1.75 fold enrichment (6-mer frequency, TF over GST control)","1.59 fold enrichment (6-mer frequency, TF over GST control)"
GTGTTT,"1.12 fold enrichment (6-mer frequency, TF over GST control)","1.18 fold enrichment (6-mer frequency, TF over GST control)","1.19 fold enrichment (6-mer frequency, TF over GST control)","1.22 fold enrichment (6-mer frequency, TF over GST control)","1.2 fold enrichment (6-mer frequency, TF over GST control)","1.23 fold enrichment (6-mer frequency, TF over GST control)","1.15 fold enrichment (6-mer frequency, TF over GST control)","1.2 fold enrichment (6-mer frequency, TF over GST control)"
TGTTAC,"1.3 fold enrichment (6-mer frequency, TF over GST control)","1.41 fold enrichment (6-mer frequency, TF over GST control)","1.39 fold enrichment (6-mer frequency, TF over GST control)","1.54 fold enrichment (6-mer frequency, TF over GST control)","1.42 fold enrichment (6-mer frequency, TF over GST control)","1.43 fold enrichment (6-mer frequency, TF over GST control)","1.44 fold enrichment (6-mer frequency, TF over GST control)","1.31 fold enrichment (6-mer frequency, TF over GST control)"
TTTGGC,"1.29 fold enrichment (6-mer frequency, TF over GST control)","1.23 fold enrichment (6-mer frequency, TF over GST control)","1.18 fold enrichment (6-mer frequency, TF over GST control)","1.12 fold enrichment (6-mer frequency, TF over GST control)","1.24 fold enrichment (6-mer frequency, TF over GST control)","1.18 fold enrichment (6-mer frequency, TF over GST control)","1.21 fold enrichment (6-mer frequency, TF over GST control)","1.26 fold enrichment (6-mer frequency, TF over GST control)"
TATGCC,"1.16 fold enrichment (6-mer frequency, TF over GST control)","1.12 fold enrichment (6-mer frequency, TF over GST control)","1.21 fold enrichment (6-mer frequency, TF over GST control)","1.23 fold enrichment (6-mer frequency, TF over GST control)","1.19 fold enrichment (6-mer frequency, TF over GST control)","1.14 fold enrichment (6-mer frequency, TF over GST control)","1.17 fold enrichment (6-mer frequency, TF over GST control)","1.22 fold enrichment (6-mer frequency, TF over GST control)"
TGCTCA,"1.5 fold enrichment (6-mer frequency, TF over GST control)","1.31 fold enrichment (6-mer frequency, TF over GST control)","1.36 fold enrichment (6-mer frequency, TF over GST control)","1.28 fold enrichment (6-mer frequency, TF over GST control)","1.54 fold enrichment (6-mer frequency, TF over GST control)","1.38 fold enrichment (6-mer frequency, TF over GST control)","1.24 fold enrichment (6-mer frequency, TF over GST control)","1.28 fold enrichment (6-mer frequency, TF over GST control)"

# — article PMC7862700, “An all-to-all approach to the identification of sequence-specific readers for epigenetic DNA modifications on cytosine”
